# From ChEMBL document CHEMBL4513216, “Probing the Open Global Health Chemical Diversity Library for Multistage-Active Starting Points for Next-Generation Antimalarials” (ACS Infect Dis, 2020)
# Among all 69,000 compounds or so, about 8,600 (12%) showed an effect of 50% or more. Only a selection was taken, and strong results are over-represented in it overall.
# System: Plasmodium berghei
# Assay: Screen against P. berghei liver stage (PbLuc), transformed with Luciferase, at 10uM
# Type: functional, HepG2
# Details: tested at 10 uM
row,SMILES,INHIBITION
1,N#Cc1cccc(CS(=O)(=O)NC(Cc2ccccc2)C(N)=O)c1 (stereo not drawn),58.1%
2,COCCn1c2c(ccc1=O)CCN(C(=O)Cc1cccs1)CC2,-14.2%
3,CCC(c1ccc(F)cc1F)S(=O)(=O)CCO (stereo not drawn),23.8%
4,O=C(Cc1ccc2c(c1)CCC2)NCCNc1ncccn1,45.9%
5,CC(C)C1CN(c2ncccn2)CCC(=O)N1CC1CC1 (stereo not drawn),9.63%
6,Cc1cc(C)c(CNCC(O)c2ccc(F)c(F)c2)c(C)c1 (stereo not drawn),-20.3%
7,Cc1cc(C)c(C(=O)N2CCOCC2c2c(C)n[nH]c2C)o1 (stereo not drawn),-8.4%
8,CCCc1nc(CN2CCCC(c3noc(C4CC4)n3)C2)no1 (stereo not drawn),4.71%
9,Cc1cc(C)n(CCNC(=O)c2cc(C3CC3)n[nH]2)n1,20.8%
10,COc1ccc(C)cc1CN1CCn2cccc2C1C (stereo not drawn),84.2%
11,O=C(c1cnco1)N1CCC(Cc2cnc3ccccc3c2)CC1,14.4%
12,CCC(=O)N1CCN(C(=O)Cn2cccn2)CC1,27.45%
13,COCCN(C(=O)c1ccccn1)c1nc2c(s1)CCc1c-2cnn1C,59.3%
14,CC(C)c1nc(CN2CCOC(Cn3cncn3)C2)no1 (stereo not drawn),-15.5%
15,CC(NC(=O)N1CCC(CO)CC1)c1csc2ccccc12 (stereo not drawn),55.5%
16,OCC1(O)CCCN(Cc2noc(-c3ccccc3)n2)CC1 (stereo not drawn),41.2%
17,CCC(CCNCc1cnc(C2CCC2)s1)N1CCCC1=O (stereo not drawn),53.4%
18,CCOC(=O)N[C@H]1C[C@@H](C(=O)NCc2cccc(Cl)c2)N(C)C1,-0.71%
19,Cc1cc(NC(=O)NCC2CCN(C(C)C)C2)no1 (stereo not drawn),-25.8%
20,Cn1ncc2c(=O)[nH]c(CN3CCC(Cc4ccccc4)CC3)nc21,52.7%
21,COc1ccccc1[C@@H]1CN(Cc2ccncc2)C[C@H]1C(=O)O,-21.8%
22,CN1CCOC(CNCCc2ccccn2)C1 (stereo not drawn),39.5%

row,SMILES,INHIBITION
1,CN(C)c1nc(NCCc2ccnn2C)ncc1F,42.3%
2,CCc1nc(CN(C(C)=O)C2CCN(Cc3csc(C)n3)C2)no1 (stereo not drawn),-13.5%
3,Cc1cc(C)n(CC2CCCN2C(=O)c2c[nH]c(=O)c(Cl)c2)n1 (stereo not drawn),21%
4,Cc1nc(CNC(=O)NCc2cccnc2N(C)C)cs1,-27.8%
5,CC(NCc1cccc(NC(=O)C2CCCCC2)c1)c1cnn(C)c1 (stereo not drawn),45.4%
6,Cc1cc(C)c2cc(C(=O)N3CCN(Cc4ccco4)CC3)[nH]c2c1,9.04%
7,O=C(c1cnccn1)N1CCN(Cc2csc(-c3ccccc3)n2)CC1,59.4%
8,CN1CCN(Cc2c(Cl)ccc(O)c2Cl)CC1C(=O)O (stereo not drawn),-27.6%
9,CC1CCc2nc(O)c(C(=O)NCCc3cccs3)cc2C1 (stereo not drawn),-111%
10,Cc1ocnc1C(=O)N1CC[C@@]2(O)CCN(C(=O)N3CCCC3)C[C@H]2C1,36.5%
11,CN(C)C(=O)[C@H]1C[C@H]2OCC[C@H]2N(Cc2ccc3c(c2)OCO3)C1,28.7%
12,Cc1cc(NCCc2cnccn2)nc(-c2ccccc2O)n1,17.5%
13,CC(C)n1cc(CN2CCCN(C(=O)C3(C)CCOCC3)CC2)cn1,54.5%
14,Cc1nc(CCCNC(=O)c2c(F)cccc2Br)n[nH]1,39.6%
15,O=C1NC2(CCN(Cc3cccnc3)CC2)CC1c1ccncc1 (stereo not drawn),49.5%
16,NC(=O)c1ccc(C2CCCN2C(=O)Cn2nc3ccccc3n2)s1 (stereo not drawn),19.4%
17,CC(C)CNC(=O)[C@H]1CCS(=O)(=O)[C@@H]2CN(CC(C)C)C[C@H]12,23.3%
18,Cn1cc(-c2nnn3c2COC(CNCc2ccncc2)C3)cn1 (stereo not drawn),39.3%
19,CC(O)CN(C)c1cc(C(F)(F)F)nc(-c2cccnc2)n1 (stereo not drawn),16.6%
20,CN(Cc1ccc([S+](C)[O-])cc1)c1cncc(Cl)n1 (stereo not drawn),52.2%
21,NC(=O)C1CN(C(=O)Nc2cc(Cl)cc(Cl)c2)CCO1 (stereo not drawn),88.4%
22,Cc1ccc2[nH]c(CNC(=O)C3CC4(CCNCC4)CN3C)nc2c1C (stereo not drawn),66.3%

row,SMILES,INHIBITION
1,CC(C)CN(Cc1ccccn1)Cc1ccccc1C(=O)O,38.6%
2,CNS(=O)(=O)c1ccc(CNC(=O)Nc2cn[nH]c2)cc1,50.3%
3,CC(C)c1cc(C(=O)N2CCN(Cc3ccsc3)CC2)n[nH]1,36.3%
4,O=C1CCN(CCS(=O)(=O)c2ccc(Cl)cc2)CCN1,7.43%
5,O=C(NCc1ccccc1)N1CCC(Oc2ncccc2Br)CC1,74.4%
6,CCCc1cc(=O)[nH]c(SCc2ccccn2)n1,3.93%
7,CN1CCCCCC1C(=O)N1CCN(c2ccccc2C#N)CC1 (stereo not drawn),62.4%
8,Cc1cccc(CN2C(=O)CCC23CCN(c2ncc(F)cn2)CC3)n1,-26.8%
9,COCC(=O)N1CCO[C@H]2[C@H](OC)CC[C@@H]21,50%
10,Cc1noc(C)c1CN(C)C(=O)NC(C)Cc1ccco1 (stereo not drawn),53.3%
11,CC(Nc1cccc(CN2CCOC2=O)c1)C(=O)Nc1cccc(F)c1 (stereo not drawn),28.15%
12,CS(=O)(=O)c1ccc(OCCCN2CCc3cncnc3C2)cc1,31.2%
13,CCN(CC)C(=O)CCn1ncc2c(Cl)cccc21,-4.74%
14,Cc1nc(C)n(CC2CCCN2CC(=O)NCCC#N)n1 (stereo not drawn),8.38%
15,CN(C)CC1(O)CCCN(C(=O)CCn2cc(Cl)cn2)C1 (stereo not drawn),-47%
16,Cn1cc(CN2CCCCC2c2ccc(-c3cccc(Cl)c3)nc2)cn1 (stereo not drawn),57.3%
17,Cc1c(C(C)NC(=O)Nc2ccc(F)cc2F)cnn1C (stereo not drawn),44.3%
18,COc1ccc(CC2CN(Cc3cncn3C)CCO2)cc1 (stereo not drawn),47.1%
19,COc1ccccc1C1(CNCc2ccc(C#N)cc2)CCOCC1,29.6%
20,C[C@H]1CN(Cc2cnn(C)c2)C[C@@]12CCN(Cc1cccnc1)C2=O,48.2%
21,CNc1cc(-c2ccc(COCCN)cc2)c2cc[nH]c2n1,-8%
22,Cc1nn(C)c(C)c1CN1CCCC(c2ccc(C(=O)O)cc2)C1 (stereo not drawn),6.88%

row,SMILES,INHIBITION
1,CC(=O)c1ccc(-c2cnn(CC(=O)Nc3cc(C)nn3C)c2)nc1,28.7%
2,CCn1nc2c(cc1=O)CN(Cc1nc3ccccc3o1)CC2,8.24%
3,Cc1nc(C2CCCCN2S(C)(=O)=O)no1 (stereo not drawn),-4.87%
4,CN(Cc1cccnc1)Cc1cncc2c1CCN(Cc1ccoc1)C2,28.5%
5,Cn1nccc1CNC(=O)Nc1cc(C(F)(F)F)c[nH]c1=O,55.1%
6,O=c1[nH]nc2c(S(=O)(=O)N3CCCCC3)cccn12,51%
7,CCn1cc2c(n1)CN(Cc1cnn(C)c1)CC2COCC1CC1 (stereo not drawn),63.7%
8,Clc1ccccc1C1(c2ccnc(C3CC3)n2)CCNCC1,44.1%
9,COCC1CC2(CCN(Cc3ccoc3)CC2)CN1Cc1ccccn1 (stereo not drawn),48.4%
10,CCn1cc(CN2CCCCC2CCn2ccnc2C)cc1C#N (stereo not drawn),29.2%
11,Cc1cc(CN(CCO)c2ccccc2)on1,45.5%
12,CC(CNS(C)(=O)=O)Oc1cccc(Cl)c1 (stereo not drawn),23.8%
13,Cc1nc(NCc2ccc(F)cc2)cc(C(=O)N2CCOCC2)n1,-10.1%
14,Cn1cncc1CN1CC[C@](C)(O)[C@@H](Oc2cccc(F)c2)C1,21.9%
15,O=S1(=O)C[C@@H]2[C@H](C1)N(Cc1cc(Cl)cc(Cl)c1)CCN2CCO,30.7%
16,CN(Cc1ccccc1)C(=O)CN1CCCCC1Cn1cncn1 (stereo not drawn),25.6%
17,Cc1cc(CNc2cccc(Cl)c2C)no1,16.165%
18,COC(=O)N1CCN(c2ncnc3nc(C)cc(C)c23)CC1,20%
19,Cc1ccccc1CNC(C)c1ccc(OCC(=O)NC2CC2)cc1 (stereo not drawn),7.08%
20,Cc1cnn(CC2CCCCN2CCCS(C)(=O)=O)c1 (stereo not drawn),5.03%
21,Cn1cc(CN(CC2(O)CCNC2)C2CCCCC2)cn1 (stereo not drawn),38.5%
22,Cc1ncc(CNC(=O)NCC(C)Oc2ccccc2F)s1 (stereo not drawn),-47.3%

row,SMILES,INHIBITION
1,CCOC(=O)[C@@H]1CN2CCNC[C@@H]2[C@H]1c1ccccc1,46.4%
2,Cc1nc[nH]c1-c1nccn1CCN1CCCC1=O,-4.95%
3,O=C(CCc1ccccc1)NC1CCC2(CCC(=O)N2)CC1 (stereo not drawn),2.58%
4,CC(C)(C)C(=O)N1CCC(c2noc(C3CCC(=O)N3)n2)CC1 (stereo not drawn),-17.9%
5,Cc1cccc(S(=O)(=O)N2C[C@@H]3C[C@H](C(=O)N(C)C)[C@H](C2)O3)c1,42.3%
6,N#Cc1ccccc1CN1C[C@H]2CC[C@@H](C1)N(Cc1cscn1)C2=O,6.8%
7,Cc1cnc(N2CCn3cc(CNC(=O)CC4CC4)nc3C2)nc1,25.6%
8,Cc1cccc(NC(=O)C(C)Oc2ccc3c(c2)OCO3)n1 (stereo not drawn),53.7%
9,c1nc2c(c(N3CCOC(Cn4cncn4)C3)n1)CCC2 (stereo not drawn),-26.9%
10,CN(C)c1nc2cn(C3CC(C)(C)NC(C)(C)C3)c(=O)c-2c[nH]1,20.1%
11,COc1cccc(OC2CN(C(=O)CCn3cnnn3)C2)c1,55.9%
12,CN1CCN(C(=O)CCc2ccccc2)Cc2cccnc21,-54.5%
13,COc1ccc(OC)c(CNC(=O)N2CCC(n3cncn3)CC2)c1,21%
14,Cc1cc(C)c(CNC(=O)NCc2ccncc2)c(=O)[nH]1,37.9%
15,Cc1cncc(C(=O)N2CCCC(O)(CO)C2)c1 (stereo not drawn),15.1%
16,Cc1cc2nc(SCC(=O)N3CCCC3)n(C)c(=O)c2[nH]1,19.3%
17,Cc1cc(C)cc(-c2cccc(CC3(C(=O)O)CCOCC3)c2)c1,38.7%
18,N#Cc1ccc(N2CCCC3(CCN(c4cncnc4)C3=O)C2)nc1 (stereo not drawn),65.7%
19,COc1ccnc(N2CCN(C(=O)c3cc(C4CC4)[nH]n3)CC2)n1,25.1%
20,Cc1ccc(CN2CC[C@@H](NS(C)(=O)=O)[C@@H]2Cc2ccncc2)o1,-7.94%
